PubChem BioAssay (EPA / NIEHS)
Inconclusive results are not listed. The source made the active and inactive calls. Rule for the calls, unless noted: active = hit-call score of the fitted dose curve at least 0.9, where 1 is the maximum; inconclusive = response in the unintended direction; inactive = score below 0.9.

Columns and labels:
[1] = molecular target: Estrogen receptor (Homo sapiens) (UniProt P03372); assay: OT_ERa_GFPERaERE_0120: Odyssey Thera (OT) 2-hour HeLa Transcription Induction Assay for Estrogen Receptor (AID 2283382)
Sequence of Estrogen receptor (Homo sapiens) (P03372 whole entry, looked up): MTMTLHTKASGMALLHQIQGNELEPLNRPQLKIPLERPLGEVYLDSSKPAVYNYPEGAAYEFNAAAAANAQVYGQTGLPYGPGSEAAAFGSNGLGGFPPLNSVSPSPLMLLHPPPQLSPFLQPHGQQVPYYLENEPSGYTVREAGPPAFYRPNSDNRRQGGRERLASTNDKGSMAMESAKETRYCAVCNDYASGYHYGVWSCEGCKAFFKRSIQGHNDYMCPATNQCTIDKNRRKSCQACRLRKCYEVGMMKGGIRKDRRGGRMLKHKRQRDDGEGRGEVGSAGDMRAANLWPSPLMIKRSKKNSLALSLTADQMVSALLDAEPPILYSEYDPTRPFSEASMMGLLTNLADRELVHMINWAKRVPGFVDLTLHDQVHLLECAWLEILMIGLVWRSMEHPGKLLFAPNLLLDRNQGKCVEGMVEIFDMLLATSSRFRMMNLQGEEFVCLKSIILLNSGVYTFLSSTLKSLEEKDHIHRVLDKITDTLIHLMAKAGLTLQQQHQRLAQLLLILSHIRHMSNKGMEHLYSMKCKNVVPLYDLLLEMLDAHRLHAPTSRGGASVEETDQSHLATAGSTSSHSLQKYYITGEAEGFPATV
How it was run: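 Measures ESR1 pathway reporter gain-of-signal in HeLa cells after a 2-hour treatment, detected as fluorescent protein induction by microscopy, DMSO as baseline.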

[2] = molecular target: Bile acid receptor (Homo sapiens) (UniProt Q96RI1); assay: OT_FXR_FXRSRC1_0480: Odyssey Thera (OT) 8-hour HEK293T Protein-Complementation Assay for Farnesoid X receptor/SRC-1 Co-activator (AID 2283383)
Sequence of Bile acid receptor (Homo sapiens) (Q96RI1 whole entry, looked up, the tested form may be a part): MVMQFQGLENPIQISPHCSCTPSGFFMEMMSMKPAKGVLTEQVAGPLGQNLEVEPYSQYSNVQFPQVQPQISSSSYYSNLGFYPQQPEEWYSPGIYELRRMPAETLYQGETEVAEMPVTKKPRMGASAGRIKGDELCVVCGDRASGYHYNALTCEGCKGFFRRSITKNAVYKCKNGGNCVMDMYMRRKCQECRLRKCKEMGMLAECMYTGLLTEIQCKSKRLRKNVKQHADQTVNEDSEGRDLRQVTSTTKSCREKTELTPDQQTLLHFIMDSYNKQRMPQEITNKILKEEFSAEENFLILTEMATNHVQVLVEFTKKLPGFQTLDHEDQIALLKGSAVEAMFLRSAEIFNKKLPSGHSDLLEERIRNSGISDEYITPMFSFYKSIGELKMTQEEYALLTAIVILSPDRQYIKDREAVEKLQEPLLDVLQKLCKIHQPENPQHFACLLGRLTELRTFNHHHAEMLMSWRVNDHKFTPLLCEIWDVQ
How it was run: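 Co-activator recruitment to FXR was measured in living HEK293T cells, where interaction of the two fused partners restored an active fluorescent reporter. Signal gain after 8 h treatment was referenced to DMSO.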

[3] = molecular target: Bile acid receptor (Homo sapiens) (UniProt Q96RI1); assay: OT_FXR_FXRSRC1_1440: Odyssey Thera (OT) 24-hour HEK293T Protein-Complementation Assay for Farnesoid X receptor/SRC-1 Co-activator (AID 2283384)
How it was run: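 Cell-based binding reporter: interaction of FXR with SRC-1 brings reporter fragments together, giving a fluorescence signal read 24 h after dosing of HEK293T cells.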

[4] = molecular target: Retinoic acid receptor RXR-alpha (Homo sapiens) (UniProt P19793); assay: OT_NURR1_NURR1RXRa_0480: Odyssey Thera (OT) 8-hour HEK293T Protein Complementation Assay for Nurr1/retinoid X receptor (RXR) (AID 2283385)
Sequence of Retinoic acid receptor RXR-alpha (Homo sapiens) (P19793 whole entry, looked up, the tested form may be a part): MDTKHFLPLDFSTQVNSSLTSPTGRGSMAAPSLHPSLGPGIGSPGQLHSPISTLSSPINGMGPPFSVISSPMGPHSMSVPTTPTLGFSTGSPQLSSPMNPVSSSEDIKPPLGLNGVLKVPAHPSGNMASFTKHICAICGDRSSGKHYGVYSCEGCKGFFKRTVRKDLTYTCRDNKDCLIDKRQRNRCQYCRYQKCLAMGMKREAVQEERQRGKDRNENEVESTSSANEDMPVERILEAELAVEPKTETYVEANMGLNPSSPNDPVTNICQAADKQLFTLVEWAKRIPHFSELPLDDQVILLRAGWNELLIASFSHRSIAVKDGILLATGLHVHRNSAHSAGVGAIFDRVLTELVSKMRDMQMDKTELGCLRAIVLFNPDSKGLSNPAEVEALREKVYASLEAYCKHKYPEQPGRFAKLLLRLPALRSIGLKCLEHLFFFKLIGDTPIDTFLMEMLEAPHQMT
How it was run: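 Compounds are applied to HEK293T cells carrying Nurr1 and RXRα linked to reporter fragments. After 8 h, fluorescence intensity reports heterodimer formation, with DMSO as baseline.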

[5] = molecular target: Retinoic acid receptor RXR-alpha (Homo sapiens) (UniProt P19793); assay: OT_NURR1_NURR1RXRa_1440: Odyssey Thera (OT) 24-hour HEK293T Protein Complementation Assay for Nurr1/retinoid X receptor (RXR) (AID 2283386)
How it was run: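 Measured as fluorescence from a reconstituted split reporter, this 24 h HEK293T complementation assay scores compound-induced gain of Nurr1/RXRα association relative to DMSO.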

[6] = molecular target: Peroxisome proliferator-activated receptor gamma (Homo sapiens) (UniProt P37231); assay: OT_PPARg_PPARgSRC1_0480: Odyssey Thera (OT) 8-hour Protein-Complementation Assay for Peroxisome Proliferator-activated Receptor Gamma / SRC-1 Co-activator (AID 2283387);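 note: nuclear to cytoplasmic split Venus YFP fluorescence ratio reporting PPARg SRC-1 interaction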
Sequence of Peroxisome proliferator-activated receptor gamma (Homo sapiens) (P37231 whole entry, looked up, the tested form may be a part): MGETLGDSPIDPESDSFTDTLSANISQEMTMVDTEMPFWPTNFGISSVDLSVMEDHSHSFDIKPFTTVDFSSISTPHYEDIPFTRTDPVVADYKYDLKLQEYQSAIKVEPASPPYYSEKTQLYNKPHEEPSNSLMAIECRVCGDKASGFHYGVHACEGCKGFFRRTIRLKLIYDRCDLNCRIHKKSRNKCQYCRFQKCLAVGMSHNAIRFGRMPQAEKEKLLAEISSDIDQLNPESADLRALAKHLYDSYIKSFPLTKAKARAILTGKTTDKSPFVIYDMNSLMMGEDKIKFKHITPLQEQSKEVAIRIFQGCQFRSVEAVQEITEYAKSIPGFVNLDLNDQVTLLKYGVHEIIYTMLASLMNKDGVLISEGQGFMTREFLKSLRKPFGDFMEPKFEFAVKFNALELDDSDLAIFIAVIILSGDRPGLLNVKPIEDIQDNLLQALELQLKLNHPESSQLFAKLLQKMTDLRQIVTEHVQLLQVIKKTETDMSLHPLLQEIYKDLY
How it was run: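 Protein-fragment complementation of split Venus YFP reports PPARg/SRC-1 interaction in HEK293T (transfected 48 h before treatment), exposed 8 h. Readout: N/C fluorescence ratio at 488 nm from imaging, Draq5 for segmentation, positive fit relative to DMSO.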

[7] = molecular target: Peroxisome proliferator-activated receptor gamma (Homo sapiens) (UniProt P37231); assay: OT_PPARg_PPARgSRC1_1440: Odyssey Thera (OT) 24-hour Protein-Complementation Assay for Peroxisome Proliferator-activated Receptor Gamma/ SRC-1 Co-activator (AID 2283388);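 note: nuclear to cytoplasmic ratio of reconstituted Venus YFP fluorescence in fixed imaged cells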
How it was run: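 Readout: nuclear-to-cytoplasmic 488 nm fluorescence ratio, ≥350 cells per image, 8 images per well, after 24 h compound exposure of HEK293T expressing PPARg/SRC-1 split-YFP fusions. Activity fitted in positive direction against DMSO.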

[8] = molecular target: Estrogen receptor beta (Homo sapiens) (UniProt Q92731); assay: OT_ER_ERbERb_1440: Odyssey Thera (OT) 24-hour HEK293T Protein-Complementation Assay for Estrogen Receptor-beta/-beta Homodimer (AID 2283380);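 note: fluorescence gain from ER beta LBD homodimer complementation read by laser scanning cytometry; scored as signal increase over DMSO baseline for both agonists and antagonists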
Sequence of Estrogen receptor beta (Homo sapiens) (Q92731 whole entry, looked up, the tested form may be a part): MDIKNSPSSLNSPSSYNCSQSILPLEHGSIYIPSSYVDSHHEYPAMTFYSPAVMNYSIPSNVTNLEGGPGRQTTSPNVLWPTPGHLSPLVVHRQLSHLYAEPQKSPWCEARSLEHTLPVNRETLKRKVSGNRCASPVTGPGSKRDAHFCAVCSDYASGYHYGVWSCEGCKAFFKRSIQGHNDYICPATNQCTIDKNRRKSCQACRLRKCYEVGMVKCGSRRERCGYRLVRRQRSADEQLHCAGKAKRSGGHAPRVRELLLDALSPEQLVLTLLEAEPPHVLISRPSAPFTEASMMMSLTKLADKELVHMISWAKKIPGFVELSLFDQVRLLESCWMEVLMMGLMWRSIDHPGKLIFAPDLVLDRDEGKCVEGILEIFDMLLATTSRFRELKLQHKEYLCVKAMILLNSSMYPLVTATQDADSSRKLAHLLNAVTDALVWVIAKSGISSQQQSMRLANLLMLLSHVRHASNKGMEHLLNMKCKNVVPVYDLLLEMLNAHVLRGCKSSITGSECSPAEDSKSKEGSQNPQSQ
How it was run: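 HEK293T cells stably expressing human ER-beta LBD (aa 310-547) PCA homodimer pair, dosed 24 h; formaldehyde-fixed, Draq5-stained. Readout: increase in nuclear (agonist) or nuclear plus cytoplasmic (antagonist) fluorescence intensity versus DMSO, gain-of-signal fitting.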

[9] = molecular target: Estrogen receptor (Homo sapiens) (UniProt P03372); assay: OT_ERa_GFPERaERE_0480: Odyssey Thera (OT) 8-hour HeLa Transcription Induction Assay for Estrogen Receptor (AID 2283381; active = hit-call score of the fitted dose curve at least 0.9, where 1 is the maximum; inactive = score below 0.9)
How it was run: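 Cells (HeLa) receive compound; after 8 h, reporter fluorescence is imaged and quantified by high-content analysis. Gain-of-signal relative to DMSO gives the endpoint.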

[10] = CEETOX_H295R_OHPREG: CeeTox H295R High-throughput Steroidogenesis Assay for OH-Pregnenolone (OHPREG) (AID 2283434; active = hit-call score of the fitted dose curve at least 0.9, where 1 is the maximum; inactive = score below 0.9); details: actives raise or lower the signal
How it was run: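 Human adrenal H295R cells were prestimulated 48 h with 10 uM forskolin, then exposed 48 h to chemical in 0.1% DMSO. Medium 17alpha-hydroxypregnenolone was quantified by HPLC-MS/MS after MTBE extraction; bidirectional fitting versus DMSO baseline.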

[11] = CEETOX_H295R_OHPROG: CeeTox H295R High-throughput Steroidogenesis Assay for OH-Progesterone (OHPROG) (AID 2283435; active = hit-call score of the fitted dose curve at least 0.9, where 1 is the maximum; inactive = score below 0.9); details: actives raise or lower the signal
How it was run: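 Secreted 17alpha-hydroxyprogesterone is read by tandem MS from media of forskolin-primed H295R cells dosed with chemical for 48 h. Activity is fitted in both directions against DMSO baseline; cytotoxic concentrations are re-tested diluted.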

[12] = CEETOX_H295R_ESTRADIOL: CeeTox H295R High-throughput Steroidogenesis Assay for Estradiol (AID 2283440; active = hit-call score of the fitted dose curve at least 0.9, where 1 is the maximum; inactive = score below 0.9;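 note: estradiol secreted into medium quantified by LC-MS/MS after dansyl derivatisation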); details: actives raise or lower the signal
How it was run: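 H295R, 48 h forskolin (10 uM) prestim → 48 h compound, 0.1% DMSO final. Estradiol in medium: MTBE extraction, dansyl chloride derivatization, LC-MS/MS. Fit bidirectional vs DMSO baseline; MTT viability in same wells.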

[13] = CEETOX_H295R_ESTRONE: CeeTox H295R High-throughput Steroidogenesis Assay for Estrone (AID 2283441; active = hit-call score of the fitted dose curve at least 0.9, where 1 is the maximum; inactive = score below 0.9;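 note: estrone secreted into medium measured by LC-MS/MS after dansyl derivatization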); details: actives raise or lower the signal
How it was run: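 H295R cells; 48 h forskolin (10 uM) prestimulation; 48 h compound exposure, 0.1% DMSO final. Medium estrone: MTBE extraction, dansyl derivatization, HPLC-MS/MS. Bidirectional fit vs DMSO.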

[14] = CEETOX_H295R_11DCORT: CeeTox H295R High-throughput Steroidogenesis Assay for 11-Deoxycortisol (11DCORT) (AID 2283432; active = hit-call score of the fitted dose curve at least 0.9, where 1 is the maximum; inactive = score below 0.9); details: actives raise or lower the signal
How it was run: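 Human adrenal H295R cells were prestimulated with 10 uM forskolin for 48 h, then exposed to test chemical (0.1% DMSO final) for 48 h. Medium 11-deoxycortisol was quantified by MTBE extraction and HPLC-MS/MS; bidirectional fitting relative to DMSO.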

[15] = CEETOX_H295R_CORTIC: CeeTox H295R High-throughput Steroidogenesis Assay for Corticosterone (CORTIC) (AID 2283437; active = hit-call score of the fitted dose curve at least 0.9, where 1 is the maximum; inactive = score below 0.9;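 note: corticosterone secreted into medium quantified by mass spectrometry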); details: actives raise or lower the signal
How it was run: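 H295R cells were prestimulated 48 h with 10 uM forskolin, then exposed 48 h to test chemical in 0.1% DMSO. Medium corticosterone was MTBE-extracted and quantified by HPLC-MS/MS; bidirectional fit versus DMSO baseline.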

[16] = CEETOX_H295R_CORTISOL: CeeTox H295R High-throughput Steroidogenesis Assay for Cortisol (AID 2283438; active = hit-call score of the fitted dose curve at least 0.9, where 1 is the maximum; inactive = score below 0.9;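 note: cortisol secreted into medium quantified by LC-MS/MS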); details: actives raise or lower the signal
How it was run: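 Human adrenocortical H295R cells (passage ≤10) received test chemicals for 48 h after forskolin priming. Secreted cortisol was measured by LC-MS/MS.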

[17] = CEETOX_H295R_DOC: CeeTox H295R High-throughput Steroidogenesis Assay for DOC (AID 2283439; active = hit-call score of the fitted dose curve at least 0.9, where 1 is the maximum; inactive = score below 0.9); details: actives raise or lower the signal
How it was run: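 Secreted DOC was quantified from H295R media by HPLC-MS/MS after 48 h chemical exposure following 48 h forskolin (10 uM) prestimulation. Values were fitted in both directions relative to DMSO, the negative control and baseline.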

Measured: AC50

O=P(O)(O)CCCl
inactive: [1] | [2] | [3] | [4] | [5] | [6] | [7]

COP(=O)(OC)O/C(C)=C/C(=O)N(C)C
inactive: [8] | [4] | [5] | [6] | [7]

CC(C)=CC1C(C(=O)OCc2coc(Cc3ccccc3)c2)C1(C)C (stereo not given)
inactive: [9] | [3] | [4] | [6] | [7]
active: [2] 39.6 µM | [5] 20.3 µM

O=C1C2CC=CCC2C(=O)N1SC(Cl)(Cl)Cl (stereo not given)
inactive: [8] | [1] | [6] | [7] | [10] | [11] | [12] | [13]

N#Cc1c(Cl)cccc1Cl
not listed: [1] | [2] | [3] | [9]
inactive: all other assays above
